# Bioassay records from PubChem BioAssay.
# Shown are actives, neighbours in structure and some others; about 2.1% of the full set was active somewhere.
# YB-1 expression: inhibitors of YB-1 gene expression, primary screen, cell-based, fluorescence; 30,000 compounds, 0.37% hits; delta delta Cp (YB-1 minus CDIP) (no concentration beside the values); AID 434959, 2010; U2OS, qRT-PCR YB-1 vs CDIP delta delta Cp, 16 h; hits give high values; zero = DMSO, each unit about twofold;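 active = delta delta Cp rounded down to an integer at or above 3, about 3 SD of DMSO wells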;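 note: higher means less YB-1 transcript or more CDIP transcript relative to DMSO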
# PD-1 reverse act: activators reversing PD-1 mediated T-cell inhibition, primary screen, luminescence, primary human CD4 T cells, PD-L1 beads. CellTiter-Glo 96 h. activation, % (no concentration beside the values). 29,000 tested, under 10 active; call rule not given here;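 note: 0% = median vehicle wells and 100% = positive control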
# ROS inducer: ROS inducers in U2OS cancer cells, primary screen, cell-based, H2DCF-DA fluorescence; U2OS ROS induction; ROS induction (% of piperlongumine), % at 10 µM; 46,000 compounds, 2% hits; AID 624156, 2012; in the data active = ROS induction above about 79%, passing the limit was not always enough;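 note: 0% = DMSO vehicle median and 100% = reference compound median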
# An asterisk follows results filed as active; / = no result given.
SMILES,YB-1 expression,PD-1 reverse act,ROS inducer
COc1cccc(NC(=O)N(C)C[C@H]2OCc3cn(nn3)CCCC(=O)N([C@H](C)CO)C[C@H]2C)c1,-0.236,/,-4.1
COc1ccc(NC(=O)N(C)C[C@@H]2OCCCC[C@@H](C)Oc3ccc(NC(=O)Nc4ccc5c(c4)OCO5)cc3C(=O)N([C@H](C)CO)C[C@@H]2C)cc1,0.0248,-0.7,118.3*
COc1ccc(NC(=O)CN(c2cc(C)ccc2OC)S(C)(=O)=O)cc1Cl,/,-0.2,-6.5
COc1cc2c(cc1OC)CN(C(=O)[C@@H]1[C@H]3C(=O)O[C@H](c4ccccc4)[C@H](c4ccccc4)N3[C@H](c3ccccc3OCCO)[C@@]13C(=O)Nc1ccc(C#CC4(O)CCCCCC4)cc13)CC2,0.205,/,87.8*
CCN(CC)c1ccc2cc(C(N)=O)c(=Nc3ccc(F)cc3)oc2c1,0.19,-0.6,4.5
CC1CCCC(C)N1CCNC(=O)C1C2C=CC3(CN(Cc4ccccc4Cl)C(=O)C13)O2 (stereo not drawn),/,/,44.8
O=C(N1CCOCC1)[C@@]1(CCS(=O)(=O)c2ccccc2)N=C(c2ccc(OCCCO)cc2)O[C@H]1c1ccccc1,-0.635,/,11.8
COc1ccc(C#Cc2ccc3c(c2)[C@]2(C(=O)N3)[C@H](C(=O)N3CCc4cc(OC)c(OC)cc4C3)[C@H]3C(=O)O[C@H](c4ccccc4)[C@H](c4ccccc4)N3[C@@H]2c2ccccc2OCCO)cc1,-0.173,/,17.3
Cc1ccc(CSc2nc3ccc(C(=O)N4CCN(c5ccccc5)CC4)cc3n2C)cc1,/,/,-11.0
Cc1cc(C(=O)Nc2cccc3c2O[C@H](CN(C)Cc2ccc(Oc4ccccc4)cc2)[C@@H](C)CN([C@@H](C)CO)C3=O)n(C)n1,-0.246,-2.0,123.6*
C[C@@H]1CN([C@@H](C)CO)C(=O)c2cc(NC(=O)Nc3cccc4ccccc34)ccc2O[C@@H]1CN(C)Cc1ccc2c(c1)OCO2,0.244,-1.6,-8.0
COc1ccccc1NC(=O)CSc1ncccn1,/,1.5,-1.3
COC(=O)CSc1nnc(-c2cc(OC)c(OC)c(OC)c2)n1C,/,3.0,/
COC(=O)c1ccc(C2C3=C(CC(C)(C)CC3=O)Nc3ccccc3N2C(=O)C(C)C)cc1 (stereo not drawn),/,/,-4.8
Cc1noc(C)c1S(=O)(=O)Nc1ccc2c(c1)C(=O)N([C@H](C)CO)C[C@H](C)[C@@H](CN(C)S(=O)(=O)c1ccc(F)cc1)OCCCC[C@@H](C)O2,-0.0369,-4.8,126.3*
COc1ccccc1NC(=O)CSc1nncn2c1cc1oc(C)cc12,/,/,106.6*
O=C(CC1C(=O)N(c2ccc(F)cc2)C(=S)N1CCN1CCOCC1)Nc1ccc(F)cc1 (stereo not drawn),/,-3.0,-0.1
O=c1c(-c2ccc(O)cc2)coc2cc(OC3OC(CO)C(O)C(O)C3O)cc(O)c12 (stereo not drawn),-0.346,4.2,-12.2
O=c1oc2cc(OCc3ccc(Cl)cc3)ccc2c2c1CCC2,/,/,-12.4
C=C1C(=O)O[C@@H]2[C@H]3O[C@]3(C)CCC=C(C)CC[C@@H]12,-0.063,-58.7,101.1*
COc1ccc(C2=NN(S(C)(=O)=O)C(c3ccccc3OC)C2)cc1 (stereo not drawn),0.447,0.9,163.5*
O=C(OC[C@H]1O[C@@H](Oc2ccc(O)cc2)[C@H](O)[C@@H](O)[C@@H]1O)c1ccc(O)cc1,0.416,/,-3.1
COc1cc2c(cc1OC)CN(C(=O)[C@H]1[C@@H]3C(=O)O[C@@H](c4ccccc4)[C@@H](c4ccccc4)N3[C@@H](c3ccc(OCCO)cc3)[C@]13C(=O)Nc1ccc(C#CC4(O)CCCCCC4)cc13)CC2,0.102,/,6.0
COc1ccc(NC(=O)N(C)C[C@@H]2Oc3ncc(C#Cc4ccc(OC)c(OC)c4)cc3C(=O)N([C@H](C)CO)C[C@@H]2C)cc1,0.23,/,104.2*
CCOC(=O)c1c(NC(=O)CSc2nc(C)cc(C(F)(F)F)n2)sc2c1CCCC2,/,2.1,-3.4
SMILES,YB-1 expression,PD-1 reverse act,ROS inducer
Cc1ccc(S(=O)(=O)Nc2ccc3c(c2)C(=O)N([C@H](C)CO)C[C@H](C)[C@H](CN(C)C(=O)c2ccncc2)OCCCC[C@@H](C)O3)cc1,0.219,/,108.1*
CCCCN1Cc2c(n(CC(=O)c3ccc(OC)cc3)c3cc(-c4ccccc4)nn3c2=O)C1=O,/,/,170.2*
CC1CCCC(NC(=O)CNC(=S)N(Cc2ccc(F)cc2)C2CCCCC2)C1C (stereo not drawn),/,/,51.1
C[C@@H]1CCCCO[C@@H](CN(C)C(=O)c2ccccc2)[C@@H](C)CN([C@H](C)CO)C(=O)c2cc(NS(=O)(=O)c3cccs3)ccc2O1,0.216,1.4,5.0
COc1ccc(NC(=O)c2ccccc2NC(=O)COc2ccc([N+](=O)[O-])cc2)cc1,/,4.5,-15.2
CCn1c2ccccc2n2c(SC(C)C(=O)O)nnc12 (stereo not drawn),/,0.7,-2.2
CCOC(=O)c1c(NC(=O)c2nc3nc(C)cc(C(F)F)n3n2)sc2c1CCCC2,/,6.2,165.5*
CC(=O)N1N=C(c2c(-c3ccccc3)c3cc(Cl)ccc3[nH]c2=O)CC1c1ccco1 (stereo not drawn),/,/,109.0*
COc1ccc(C#Cc2cnc3c(c2)C(=O)N([C@H](C)CO)C[C@H](C)[C@H](CN(C)C(=O)Nc2c(C)noc2C)O3)cc1OC,0.0914,/,23.7
COc1ccccc1C(=O)Nc1ccc(C)cc1C,/,/,6.6
CC1(C)O[C@@H]2[C@H](O1)[C@@H](CO)O[C@H]2n1cnc2c(N)ncnc21,-0.361,-0.3,84.7*
Cc1ccc(S[C@]2(C(=O)NC(C)C)CC(=O)N(C3CCCCC3)[C@@H]2c2ccc(CO)cc2I)cc1,0.111,/,200.5*
COc1ccc(/C=C2\SC(=S)N(CCCC(=O)O)C2=O)cc1OC,-0.312,-1.0,137.6*
Cc1ccc(S(=O)(=O)N(C)C[C@H]2OCCCC[C@@H](C)Oc3ccc(NS(=O)(=O)c4c(C)noc4C)cc3C(=O)N([C@H](C)CO)C[C@@H]2C)cc1,-0.33,/,4.2
C=C1C(=O)O[C@@H]2C3O[C@]3(C)CC/C=C(/C)CC[C@@H]12 (stereo partly drawn),-0.0157,/,91.7*
CC1(C)OC2C(CO)OC(n3cnc4c(=O)[nH]cnc43)C2O1 (stereo not drawn),-0.113,2.0,33.5
CCCNC(=O)c1ccccc1Br,/,/,-6.8
O=C(O)CCC(=O)N1N=C(c2c(-c3ccccc3)c3cc(Cl)ccc3[nH]c2=O)CC1c1ccccc1 (stereo not drawn),/,0.6,-6.6
CCC(C(=O)NCc1ccccn1)c1ccccc1 (stereo not drawn),/,/,-8.5
C[C@@H]1CN([C@@H](C)CO)C(=O)c2cc(NC(=O)Cc3cn(C)c4ccccc34)ccc2O[C@H]1CN(C)Cc1ccc(Cl)c(Cl)c1,0.0866,-2.4,35.0
CCOC(=O)CSc1nc(N)c2c3c(sc2n1)COC(C)(C)C3,/,-2.0,17.8
CC1(C)Oc2ccc(NC(=O)C3(c4ccccc4)CCCC3)cc2O1,/,/,-1.9
CC(=O)Nc1cc(C(=O)NCCCN2CCC(C)CC2)ccc1S(=O)(=O)c1ccc(Cl)cc1,/,/,-1.1
COc1ccc(NC(=O)N(C)C[C@@H]2Oc3ncc(C#CCN(C)C)cc3C(=O)N([C@H](C)CO)C[C@@H]2C)cc1,0.239,/,-5.8
